This is an account of results in PubChem BioAssay (NCATS).

Molecules are shown by their SMILES. Values joined by “and” are separate entries in the source; they are usually repeats but may differ in a detail not shown here. Equal values may be shown once.

The nature of this assay: qHTS profiling for inhibitors of Plasmodium falciparum (DD2) proliferation (AID 743323). The note with it: lower = more inhibition; at 28.7 µM (top of the series). The source says: Plasmodium falciparum is a virulent malarial parasite that kills 1-2 million people worldwide each year. Transmitted by mosquitoes, the sporozoite form of the parasite enters the blood stream to infect hepatocytes, where they become merozoites that infect red blood cells (erythrocytes). Within erythrocytes, merozoites begin a […] cycle of growth and division, after which the parasite is released to infect new red blood cells. Gametocytes, which form within erythrocytes as well, circulate in the bloodstream and are ingested by the mosquito, thereby completing the life cycle. To profile malarial isolates for differential chemical responses and to identify inhibitors of malarial growth, an assay that measures P. falciparum growth and replication within erythrocytes was employed. This assay uses a DNA binding fluorescent dye (SYBR Green) to detect parasite DNA following cell lysis. Because mature erythrocytes lack DNA, only Plasmodium-derived DNA is detected.
The SYBR Green viability assay was adapted from a method described previously (Plouffe et al., 2008). For screening 3 ul culture medium was dispensed into 1536 well black clear bottom plates (Aurora Biotechnologies) using a Multidrop Combi (Thermo Fisher Scientific Inc.), 23 nL compounds in DMSO were added by a pin tool (Kalypsys), and 5 ul of erythrocytes infected with P. falciparum (0.3% parasitemia, 2.5% hematocrit final concentration) were added. The plates were incubated at 37 C in a humidified incubator in 5% CO2 for 72 h, and 2 ul lysis buffer (20 mM Tris HCl, 10 mM EDTA, 0.16% saponin, […]% triton X, 10X SYBR Green I supplied as 10,000X […] by Invitrogen) was added to each well. The plates were mixed for 25 sec with gentle shaking and incubated overnight at room temperature in the dark. The following morning, fluorescence intensity at 485(14) nm excitation and 535(25) nm emission wavelengths was measured on an EnVision (Perkin Elmer) plate reader. Plate reads were normalized relative to the control inhibitor (0.29 uM artemisinin) and vehicle (DMSO) wells present on each plate and then corrected by an algorithm using vehicle-only control plates at the beginning and end of the compound plate stack.
(In general: qHTS replaces the single test concentration by a dilution series.)
In the case of `O=C(O)[C@H](Cc1c[nH]c2ccccc12)N1C(=O)c2ccccc2C1=O`, the activity, percent of control worked out at 104%.

For `COc1cc2ncn(-c3cc(OCc4ccccc4C(F)(F)F)c(C(N)=O)s3)c2cc1OC`, the activity, percent of control worked out at 43.8%.

In the case of `O=C(NC1CCNCC1)c1[nH]ncc1NC(=O)c1c(Cl)cccc1Cl`, the activity, percent of control is 9.64% and 5.01%.

For `O=C(C=Cc1cccnc1)NCCCCC1CCN(C(=O)c2ccccc2)CC1`, the activity, percent of control came out at 85.9%.

In the case of `Nc1ccccc1NC(=O)c1ccc(CNc2nccc(-c3cccnc3)n2)cc1`, the activity, percent of control was 0.67%.

Turning to `CN1CCN(c2ccc3nc(-c4c(N)c5c(F)cccc5[nH]c4=O)[nH]c3c2)CC1`, the activity, percent of control is -0.739%.

`CN(C)CC=CC(=O)Nc1cc2c(Nc3ccc(F)c(Cl)c3)ncnc2cc1O[C@H]1CCOC1`: the activity, percent of control worked out at 0.518%.

As to `Nc1ccccc1NC(=O)c1ccc(CNC(=O)OCc2cccnc2)cc1`, the activity, percent of control was 92.8%.

Consider `C[C@@H]1CN(CC(=O)Nc2ccc3c(c2)Cc2cccc(-c4cc(=O)cc(N5CCOCC5)o4)c2S3)C[C@H](C)O1`, for which the activity, percent of control is 3.61%.

Regarding `CC(C)[C@H](C(=O)Nc1ccc(C(=O)NO)cc1)c1ccccc1`, the activity, percent of control stood at 0.199%.

Consider `C=CC(=O)Nc1cccc(Oc2nc(Nc3ccc(N4CCN(C)CC4)cc3OC)ncc2Cl)c1`, for which the activity, percent of control turned out to be 12.5%.

As for `C[C@@]12O[C@@H](C[C@]1(O)CO)n1c3ccccc3c3c4c(c5c6ccccc6n2c5c31)CNC4=O`, the activity, percent of control turned out to be 0.326%.

`CC1(O)CC(c2nc(-c3ccc4ccc(-c5ccccc5)nc4c3)c3c(N)nccn23)C1` (stereo not given): the activity, percent of control is 2.21%.

Regarding `Cc1[nH]c2ccccc2c1CCNCc1ccc(C=CC(=O)NO)cc1`, the activity, percent of control is -0.223%.

For `CC1(C)CCC(c2ccc(Cl)cc2)=C(CN2CCN(c3ccc(C(=O)NS(=O)(=O)c4ccc(N[C@H](CCN5CCOCC5)CSc5ccccc5)c(S(=O)(=O)C(F)(F)F)c4)cc3)CC2)C1`, the activity, percent of control came out at 2.76%.

For the compound `COc1cc(OC2CCN(C)CC2)ccc1Nc1ncc2c(n1)n(C1CCCC1)c(=O)n2C`, the activity, percent of control is 3.56%.

Turning to `C1Cc2[nH]nc(-c3nn[nH]n3)c2C1`, the activity, percent of control is 98.8%.

On to `c1cc(-c2cnn3cc(-c4ccc(OCCN5CCCCC5)cc4)cnc23)ccn1`, for which the activity, percent of control is 13.9%.

Turning to `C[C@]1(CO)CN(c2cc(C(=O)Nc3ccc4c(c3)-c3c(c(C(N)=O)nn3-c3ccc(F)cc3)CC4)c(Cl)cn2)C[C@@]1(C)CO`, the activity, percent of control came to 56.4%.

On to `CC(=O)OCCN1C(=O)c2c(C)nc3ccc(S(=O)(=O)N4CCOCC4)cc3c2C1=O`, for which the activity, percent of control is 97.6%.

Turning to `Cn1c(=O)n(-c2ccc(C(C)(C)C#N)cc2)c2c3cc(-c4cnc5ccccc5c4)ccc3ncc21`, the activity, percent of control was determined as 10.2%.

On to `NC(=O)c1c(OCc2c(F)cc(Br)cc2F)nsc1NC(=O)NCCCCN1CCCC1`, for which the activity, percent of control turned out to be 17.3%.

For the compound `CC(C)(C)c1cc(NC(=O)Nc2ccc(-c3cn4c(n3)sc3cc(OCCN5CCOCC5)ccc34)cc2)no1`, the activity, percent of control worked out at 0.456%.

Consider `COc1cc2c(Oc3ccc(NC(=O)C4(C(=O)Nc5ccc(F)cc5)CC4)cc3F)ccnc2cc1OCCCN1CCOCC1`, for which the activity, percent of control was -0.633%.

Take `Cc1cnc(Nc2ccc(F)cc2Cl)nc1-c1c[nH]c(C(=O)N[C@H](CO)c2cccc(Cl)c2)c1`: the activity, percent of control was determined as 17.2%.

As for `CC(C)(C)c1cc(C(C)(C)C)c(NC(=O)c2c[nH]c3ccccc3c2=O)cc1O`, the activity, percent of control was 28.9%.

`Nc1cc(C(F)(F)F)c(-c2cc(N3CCOCC3)nc(N3CCOCC3)n2)cn1`: the activity, percent of control worked out at 69.9%.

For `CCCCCN(CCC12CC3CC(CC(C3)C1)C2)C(=O)NCCCc1ccncc1`, the activity, percent of control was determined as 32.6%.

Consider `Cc1ccc(C(=O)Nc2ccc(CN3CCN(C)CC3)c(C(F)(F)F)c2)cc1C#Cc1cnc2cccnn12`, for which the activity, percent of control was 0.143%.

For `CNC(=O)c1cc(Oc2ccc(NC(=O)Nc3cc(C(C)(C)C)nn3-c3ccc4ncccc4c3)c(F)c2)ccn1`, the activity, percent of control was found to be 73.3%.

For `Nc1nc(Nc2ccc(S(N)(=O)=O)cc2)nn1C(=O)c1c(F)cccc1F`, the activity, percent of control is 9.84%.

Consider `CC(C)C[C@H](NC(=O)CNC(=O)c1cc(Cl)ccc1Cl)B(O)O`, for which the activity, percent of control was -0.333%.

Take `CN1CCC(CNc2ccc3ncc(-c4cccc(OC(F)(F)F)c4)n3n2)CC1`: the activity, percent of control was -0.747%.

`CC(C)c1ccccc1Cc1cc(C(=O)Nc2ccc(S(=O)(=O)c3ccccc3C(C)(C)C)cc2)c(O)c(O)c1O`: the activity, percent of control is 2.09%.

Regarding `CC(NCc1ccc2c(c1)nc(NC(=O)c1ccc(-c3cn[nH]c3)s1)n2CC(C)(C)O)C(C)(C)C` (stereo not given), the activity, percent of control is -0.339%.

As to `O=c1[nH]nc(Sc2ncc([N+](=O)[O-])s2)n1-c1ccc2c(c1)OCCO2`, the activity, percent of control is 65.9%.

In the case of `CC(C)(O)CCc1ccc(OCc2cc(-c3cccc(OC(F)F)c3)c3ncccc3c2)cc1`, the activity, percent of control came to 37.1%.

Turning to `CC1(C)OC2=C(C(=O)c3ccccc3C2=O)[C@H](NCc2ccccc2)[C@H]1O`, the activity, percent of control was 0.336%.

As to `N#Cc1c(O)c2c(-c3ccc(-c4ccccc4O)cc3)csc2[nH]c1=O`, the activity, percent of control came out at 96%.

`C#Cc1cccc(Nc2ncnc3cc(OC)c(OCCCCCCC(=O)NO)cc23)c1`: the activity, percent of control came out at 0.0372%.
